NSD2 inh – inhibitors of human NSD2, primary screen, biochemical, plate reader, single point | Histone-lysine N-methyltransferase NSD2 (Homo sapiens), O96028 | NSD2-SET H3K36me1 DELFIA fluorescence | inhibition, % at 12.5 µM | 44,000 tested, 0.07% active; in the data active = inhibition above about 54%, passing the limit was not always enough;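 also: inhibitors reduce the monomethyl H3K36 fluorescence signal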
* hit, by the source's call. This excerpt belongs to a sample that is enriched for hits.

SMILES | NSD2 inh
O=C(NO)c1ccc(C(=O)N/N=C/c2ccc(F)cc2)cc1 | 4
CC(C)(C)Sc1nc2ccccc2[nH]c1=S | -5
C[C@@H]1O[C@@H](O[C@@H]2[C@@H](O)[C@H](O[C@@H]3[C@@H](O)[C@@H](O)[C@H](O[C@H]4[C@H](OC(=O)[C@]56CCC(C)(C)C[C@H]5C5=CCC7[C@@]8(C)C[C@H](O)[C@H](O[C@@H]9O[C@H](C(=O)O)[C@@H](O)[C@H](O)[C@H]9O)[C@@](C)(CO)C8[C@H](O)C[C@@]7(C)[C@]5(C)C[C@H]6O)O[C@@H](CO)[C@@H]4O)O[C@H]3C)OC[C@H]2O)[C@H](O)[C@H](O)[C@H]1O (stereo partly specified) | 74*
CC1=CC(=O)CC2C1(C)CCC(C)C2(C)CCC(C)CC(=O)O (stereo unspecified) | 8
O=c1c(C=Nc2ccccc2)c(O)c2c(n1-c1ccccc1)CCCC2 | -2
COC(=O)C1=CO[C@@H](O[C@@H]2O[C@H](CO)[C@@H](O)[C@H](O)[C@H]2O)[C@H]2[C@@H]1C=CC21C=C([C@H](C)OC(=O)/C=C/c2ccc(O)cc2)C(=O)O1 (stereo partly specified) | 76*
O=C(NO)c1ccc(C(=O)N/N=C/c2ccc3ccccc3c2)cc1 | 62*
O=C(NCCSc1c(-c2ccc(Br)cc2)[nH]c2ccccc12)c1ccncc1 | -4
CC1CCN(C(=O)c2ccc3c(=O)nc4c(-c5ccccc5)n[nH]n4c3c2)CC1 | -5
Oc1ccc([C@@H]2Oc3cc(O)cc(O)c3C[C@@H]2O)cc1 | 11
CN(CCO)S(=O)(=O)c1cccc(C(=O)O)c1 | -3
COc1cc(/C=C/C(=O)O[C@@H]2C[C@@](O)(C(=O)O)C[C@@H](O)[C@@H]2O)ccc1O | 12
COC(=O)C1=CO[C@@H](O[C@@H]2O[C@H](CO)[C@@H](O)[C@H](O)[C@H]2O)[C@@H]2[C@@H](C)[C@@H](O)[C@@H](OC(=O)/C=C/c3ccc(O)c(O)c3)[C@H]12 | 4
CC1(C)Cc2ccccc2C(CSc2nc3c(c(C(F)(F)F)n2)CCCC3)=N1 | 9
O=C(NO)c1ccc(C(=O)N/N=C/c2cccc(O)c2O)cc1 | 3
COC(=O)c1cc(O)c(C(=O)c2c(O)cccc2C(=O)O)c(O)c1 | 16
C[C@@H]1O[C@@H](Oc2ccc(C3Oc4cc(O)cc(O)c4C(=O)C3O)cc2O)[C@H](O)[C@H](O)[C@H]1O (stereo partly specified) | 33
O=C1CSC(C23CC4CC(CC(C4)C2)C3)N1 (stereo unspecified) | 18
Cc1cc(C)nc(N2CC(=O)N(CCOc3ccc(Br)cc3)C2=O)n1 | 8
Cc1ccc(-c2ccn(-c3ccc(C)c(Cl)c3)c(=S)n2)cc1 | 4
COc1cc(C2Oc3c(OC)cc(CCCO)cc3C2CO)ccc1O[C@H]1O[C@H](C)[C@@H](O)[C@H](O)[C@@H]1O (stereo partly specified) | 59*
Cc1ccc2c(c1)c1c(n2CC(O)CO)C(=O)CCC1 (stereo unspecified) | 3
C[C@H]1[C@H]2OC3=C(C(=O)OC3(C)O)C(=O)[C@]1(C)[C@H]1CCCC[C@]1(O)[C@H]2O (stereo partly specified) | 0
CC/C=C/c1ccc(C)cc1/C=C/CCCC(=O)O | -4
CC1OC(O[C@H]2[C@@H](O)C[C@@]3(C)C([C@H](O)C[C@]4(C)C3CC=C3[C@@H]5CC(C)(C)CC[C@]5(C(=O)OC5OC(C)C(OC6OCC(OC7OCC(O)C(OC8OCC(O)C(O)C8O)C7O)C(O)C6O)C(O)C5O)CC[C@]34C)[C@]2(C)CO)C(O)C(OC2OC(CO)C(O)C(O)C2O)C1O (stereo partly specified) | -4
SMILES | NSD2 inh
CC1=C(C(=O)OC(C)C(C)(C)C)C(c2cccc(Br)c2)NC(=O)N1 (stereo unspecified) | -6
COc1cc(C[C@@H]2CO[C@@H](c3ccc(O)c(OC)c3)[C@@H]2CO)ccc1O | 68*
S=C1NC2=C(C(c3ccccc3)N1)N1CCC2CC1 (stereo unspecified) | 2
COc1c(OC2OC(CO)C(O)C(O)C2O)cc(O)c2c1OC(c1ccccc1)CC2=O (stereo unspecified) | 36
Cn1ccnc1SCC(=O)N1c2ccccc2C(C)(c2ccc(Cl)cc2)CC1(C)C (stereo unspecified) | 15
O=C(/C=C/c1ccc(OCCc2cccs2)cc1)NO | 11
C=C1[C@]2(C)C[C@@H]3C(=C)[C@@]4(C=CC(=O)OC4(C)C)CC[C@@]3(C)[C@]13C(=O)O[C@H](C)[C@]3(O)C2=O | -5
C[C@@H]1O[C@@H](O[C@@H]2[C@@H](O)[C@H](OC(=O)[C@]34CCC(C)(C)CC3C3=CCC5[C@@]6(C)CC[C@H](OC7OC(CO)C(OC8OCC(O)C(O)C8O)C(O)C7O)C(C)(C)C6CC[C@@]5(C)[C@]3(C)CC4O)O[C@H]2CO)[C@H](O)[C@H](O)[C@H]1O[C@H]1OC[C@](O)(CO)[C@H]1O (stereo partly specified) | -3
COC(=O)C1=CO[C@@H](O[C@@H]2O[C@H](CO)[C@@H](O)[C@H](O)[C@H]2O)[C@H]2[C@@H]1C=CC21C=C([C@H](C)O)C(=O)O1 (stereo partly specified) | 1
O=C(CCc1ccccc1)CC(CCc1ccccc1)OC1OC(COC2OC(CO)C(O)C(O)C2O)C(O)C(O)C1O (stereo unspecified) | 0
Cc1ccc(N2C(=O)C3C4C=CC(CNC(=S)Nc5ccc(Br)cc5)(O4)C3C2=O)cc1 (stereo unspecified) | 7
CC(=O)CCC1C2C(O)C(C(C)C)C(OC(=O)/C=C/c3ccccc3)CC12C (stereo unspecified) | -11
COc1cc(/C=N/NC(=O)c2ccc(C(=O)NO)cc2)cc(OC)c1OC | 1
O=C(N/N=C/c1cc(I)cc(I)c1O)c1ccccn1 | 10
C#CCN(O[C@@H](/C=C/[C@@H](O)Cc1ccccc1)C1CC1)[C@@H](Cc1ccc(N=[N+]=[N-])cc1)C(=O)OC | 5
CN(C(=S)Nc1ccccc1)C1CCC(C2OCCO2)CC1O (stereo unspecified) | -2
COC1=CC(=O)O/C1=C(/OC)[C@@H]1O[C@H]1c1ccccc1 | -3
COc1ccc(C2Oc3c(OC)cc(CCCO)cc3C2CO)cc1OC1OC(CO)C(O)C(O)C1O (stereo unspecified) | 11
O=C(CCCCCCC(=O)N/N=C/c1ccc(OCCO)cc1)NO | 6
FC(F)(F)c1ccc(C2=NCCc3sccc32)cc1 | 5
O=C1CC(c2ccc(O)cc2)Oc2cc(O[C@@H]3O[C@H](CO)[C@@H](O)[C@H](O)[C@H]3O)cc(O)c21 (stereo partly specified) | -2
CC1=CC(=O)OC1(O)CCC(C)CC(=O)O (stereo unspecified) | 75*
COC(=O)c1csc(S(=O)(=O)N=S(C)(=O)c2cccs2)c1OC (stereo unspecified) | -120
COc1ccc2ccccc2c1C=C1C(=O)OC2(CCCC2)OC1=O | -1
CC1(C)C(=O)C=CC2(C)C1CC(O)C1(C)C3=CCC(c4ccoc4)C3(C)CCC21 (stereo unspecified) | 1
NNC(=O)C1C2CCCCC21 (stereo unspecified) | -7
O=C(/C=C/c1ccccc1)O[C@@H]1O[C@H](CO)[C@@H](O)[C@H](O)[C@H]1O | 0
Clc1nc(NC2CCCCC2)c2cc(Br)ccc2n1 | 4
O=C(NO)c1ccc(C(=O)N/N=C/c2ccc(O)c(O)c2O)cc1 | 61*
